The text below walks through data of PubChem BioAssay (NCI).

Assay in all cases: NCI-60 one-dose screen, 48 h (100 = growth as untreated, 0 = no growth, -100 = all killed)
For one experiment, the system named is HOP-92 NSCLC. The conditions noted are these: 10 µM.
In a further experiment the test system is COLO 205 colon. Particulars: 10 µM.
For the next experiment, the system named is K-562 leukemia. The conditions noted are these: 10 µM.
A further experiment has as its system MDA-MB-231 breast. Particulars: 10 µM.
For a further experiment, the system named is RXF 393 renal. The conditions noted are these: 10 µM.
The subject of the next experiment is LOX IMVI melanoma. Particulars: 10 µM.
In another experiment the test system is UO-31 renal. Particulars: 10 µM.
The next experiment relates to CCRF-CEM leukemia. The conditions noted are these: 10 µM.
Another experiment deals with MOLT-4 leukemia. The conditions noted are these: 10 µM.
The test system of another experiment is SR leukemia. Particulars: 10 µM.
For a further experiment, the system named is OVCAR-5 ovarian. Particulars: 10 µM.
The next experiment relates to HS 578T breast. Particulars: 10 µM.
The next experiment relates to NCI/ADR-RES ovarian. Particulars: 10 µM.
A further experiment concerns T-47D breast. The conditions noted are these: 10 µM.
The subject of a further experiment is SW-620 colon. The conditions noted are these: 10 µM.
A further experiment relates to KM12 colon. Particulars: 10 µM.
Another experiment has as its system MDA-MB-468 breast. The conditions noted are these: 10 µM unless noted.
The test system of a further experiment is NCI-H522 lung. The conditions noted are these: 10 µM.
For the next experiment, the system named is MCF7 breast. Particulars: 10 µM.
For the next experiment, the system named is NCI-H23 lung. Particulars: 10 µM.

Molecules are shown by their SMILES. Compounds without any hit were thinned out: in the full panel of roughly 83,000, 20% have a hit.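 Method: cells in 96-well plates; compound added at one concentration; 48 h incubation; percent growth measured; values under 10 scored active.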 Values without a mark were called inactive. Activity calls are given as the source filed them.

Regarding `CC(=O)Oc1ccccc1C(=O)[Se]C(=NC(C)C)NC(C)C`, the growth is -49.2% (active) in the experiment on HOP-92 NSCLC; -69% (active) in the experiment with COLO 205 colon; -29.6% (active) in the experiment with K-562 leukemia; -50.5% (active) with MDA-MB-231 breast; -98.3% (active) in the experiment with RXF 393 renal; -80% (active) in the experiment with LOX IMVI melanoma. For the same compound, the growth in the experiment on UO-31 renal is -100% (active); in the experiment on CCRF-CEM leukemia, -1.77% (active); in the experiment on MOLT-4 leukemia, -15.4% (active); in the experiment with SR leukemia it was -27.5% (active); in the experiment with OVCAR-5 ovarian, -66.5% (active); with HS 578T breast, -15.6% (active). For the same compound, the growth with NCI/ADR-RES ovarian was -25.3% (active); in the experiment with T-47D breast, -45.6% (active); in the experiment on SW-620 colon it was -72.4% (active); in the experiment on KM12 colon it was -89.6% (active); in the experiment on MDA-MB-468 breast, -64.4% (active).
Consider `C#CC[Se]C(=O)c1ccc(C(=O)[Se]CC#C)s1`, for which the growth was 157% in the experiment with HOP-92 NSCLC; 99.8% in the experiment with NCI-H522 lung; 86% in the experiment on COLO 205 colon; 89.6% in the experiment with K-562 leukemia; 95% in the experiment on MDA-MB-231 breast; 101% in the experiment on RXF 393 renal. The growth in the experiment on LOX IMVI melanoma was 93.1%; with UO-31 renal, 47.8%; in the experiment on CCRF-CEM leukemia, 77.4%; with MOLT-4 leukemia it was 101%; with SR leukemia, 26.8%; in the experiment on OVCAR-5 ovarian it was 81.3%. The growth is 92.4% in the experiment on HS 578T breast; 98.2% in the experiment on SW-620 colon; 91.5% in the experiment on MCF7 breast; 42.8% with KM12 colon; 64.5% with MDA-MB-468 breast.
As to `CC(C)N=C([Se])NC(=O)c1ccccc1`, the growth is -34.3% (active) in the experiment on HOP-92 NSCLC; -77.7% (active) with NCI-H522 lung; -11.7% (active) with COLO 205 colon; 15.9% in the experiment with K-562 leukemia; -48.6% (active) in the experiment on MDA-MB-231 breast; -83.7% (active) in the experiment on RXF 393 renal. The growth is -37.3% (active) with LOX IMVI melanoma; -99% (active) in the experiment on UO-31 renal; 5.47% (active) with CCRF-CEM leukemia; 2.86% (active) with MOLT-4 leukemia; -9.62% (active) in the experiment with SR leukemia; -2.5% (active) in the experiment on HS 578T breast. The growth with NCI/ADR-RES ovarian was -11% (active); in the experiment with T-47D breast it was -34.6% (active); in the experiment with SW-620 colon, -20.9% (active); in the experiment on KM12 colon, -8.34% (active); in the experiment with MDA-MB-468 breast, -46% (active).
As to `COc1cc(OC)c(S(=O)(=O)N(CCCl)CCCl)cc1C(=O)/C=C/c1cc(OC)c(OC)c(OC)c1`, the growth is 9.15% (active) in the experiment with HOP-92 NSCLC; -69.1% (active) in the experiment on NCI-H522 lung; 4.13% (active) with K-562 leukemia; 23.4% in the experiment on MDA-MB-231 breast; -75.5% (active) in the experiment with RXF 393 renal; -84.5% (active) with LOX IMVI melanoma. In addition, the growth in the experiment with UO-31 renal is -93.9% (active); in the experiment with CCRF-CEM leukemia, 1.08% (active); in the experiment with MOLT-4 leukemia, -1.79% (active); in the experiment on SR leukemia, 2.75% (active); in the experiment with HS 578T breast, 78.3%; with SW-620 colon, 7.43% (active). Further, the growth in the experiment on KM12 colon is -61.2% (active); in the experiment with MDA-MB-468 breast, -40.5% (active).
Regarding `COP(=O)(CC(F)(F)C(F)(F)F)OC`, the growth in the experiment with NCI-H23 lung is 41.8%; in the experiment on HOP-92 NSCLC, -29.8% (active); in the experiment with COLO 205 colon, -59.3% (active); in the experiment with K-562 leukemia, 10.9%; in the experiment on MDA-MB-231 breast, 65.1%; with LOX IMVI melanoma, -63.5% (active). In addition, the growth with UO-31 renal is -81.8% (active); with CCRF-CEM leukemia, 5.28% (active); in the experiment with MOLT-4 leukemia, 5.72% (active); with SR leukemia it was 5.42% (active); in the experiment with HS 578T breast it was 75.3%; in the experiment on SW-620 colon, -15.9% (active). For the same compound, the growth in the experiment with KM12 colon was 94.6%; in the experiment on MDA-MB-468 breast it was -53.6% (active).
For the compound `CC[C@]12C=CCN3CC[C@@]4(c5ccc(OC)cc5N(C)[C@H]4[C@@](O)(C(=O)OC)[C@@H]1OC(=O)CCC[P+](C1CCCCC1)(C1CCCCC1)C1CCCCC1)[C@@H]32`, the growth with NCI-H23 lung is -4.73% (active); with HOP-92 NSCLC, -43.8% (active); with K-562 leukemia it was 3.31% (active); in the experiment on MDA-MB-231 breast it was -90.8% (active); in the experiment with RXF 393 renal, -70.3% (active); in the experiment with LOX IMVI melanoma, -96% (active). Further, the growth in the experiment on UO-31 renal was 76.8%; with CCRF-CEM leukemia, -40.9% (active); in the experiment with MOLT-4 leukemia, 2.35% (active); in the experiment on SR leukemia it was 29.1%; in the experiment with HS 578T breast it was -33% (active); with SW-620 colon it was 3.91% (active). For the same compound, the figures for the growth with MCF7 breast and in the experiment on KM12 colon were -72.2% (active) and -63.4% (active), respectively.
Take `CCOP(=O)(OCC)C(NC(C)=O)C(=O)SCCN` (stereo unspecified): the growth in the experiment on NCI-H23 lung is 101%; with HOP-92 NSCLC it was 108%; in the experiment with K-562 leukemia, 100%; with MDA-MB-231 breast it was 99.2%; in the experiment on LOX IMVI melanoma, 92.1%; in the experiment on UO-31 renal, 81%. The growth in the experiment on CCRF-CEM leukemia was 100%; in the experiment on MOLT-4 leukemia, 105%; with SR leukemia it was 98.4%; in the experiment with OVCAR-5 ovarian it was 104%; with HS 578T breast, 100%; in the experiment on T-47D breast, 99.6%. For the same compound, the figures for the growth in the experiment on SW-620 colon, in the experiment on KM12 colon and in the experiment on MDA-MB-468 breast were 112%, 112% and 124%, respectively.
In the case of `C=CCN=C([Se])NC(=O)c1ccc2c(c1)OCO2`, the growth in the experiment on HOP-92 NSCLC is 151%; in the experiment on K-562 leukemia it was 107%; in the experiment on MDA-MB-231 breast, 103%; in the experiment with RXF 393 renal, 128%; in the experiment on LOX IMVI melanoma, 104%; in the experiment with UO-31 renal, 115%. For the same compound, the growth in the experiment on CCRF-CEM leukemia was 87.1%; in the experiment with MOLT-4 leukemia, 107%; in the experiment with SR leukemia, 93.1%; in the experiment with HS 578T breast, 99.3%; in the experiment with T-47D breast, 96.6%; in the experiment with SW-620 colon it was 111%. Besides, the growth in the experiment with MCF7 breast is 102%; in the experiment with KM12 colon it was 41.1%; in the experiment with MDA-MB-468 breast, 110%.
Regarding `COCCOCCOCCOc1ccc(-n2cc(CCCN(CCNc3ccnc4cc(Cl)ccc34)C(=O)CCC(=O)O[C@@H]3O[C@@H]4OC5(C)CC[C@H]6[C@H](C)CC[C@@H]([C@H]3C)[C@@]46OO5)nn2)cc1`, the growth in the experiment with NCI-H23 lung is 47.9%; in the experiment on HOP-92 NSCLC, 19.3%; in the experiment with K-562 leukemia, 17.2%; with MDA-MB-231 breast, 73.5%; with RXF 393 renal, 33.6%; in the experiment on LOX IMVI melanoma, 1.51% (active). Also, the growth was 16.4% in the experiment with UO-31 renal; 26.4% with CCRF-CEM leukemia; 7.21% (active) with MOLT-4 leukemia; -5.07% (active) in the experiment on SR leukemia; 34.9% in the experiment on HS 578T breast; 26.8% in the experiment on NCI/ADR-RES ovarian. Further, the growth in the experiment with SW-620 colon was 30%; in the experiment on MCF7 breast it was 22.2%; with KM12 colon it was 28.6%; in the experiment with MDA-MB-468 breast, 44.9%.
Turning to `COc1cc(OC)c(/C=C/C(=O)c2nc3ccccc3n2Cc2ccc(F)cc2)c(OC)c1`, the growth in the experiment on NCI-H23 lung is 89%; in the experiment with HOP-92 NSCLC, 50.2%; in the experiment on K-562 leukemia it was 81.9%; with RXF 393 renal, 33.7%; with UO-31 renal, 82.7%; in the experiment with CCRF-CEM leukemia, 64.5%. In addition, the growth in the experiment with MOLT-4 leukemia is 44.7%; in the experiment with SR leukemia, 74.3%; in the experiment on OVCAR-5 ovarian, 112%; in the experiment with NCI/ADR-RES ovarian, 78.2%; in the experiment on KM12 colon, 91.4%; in the experiment on MDA-MB-468 breast it was 80.1%.
